Results reported in PubChem BioAssay AID720690 (Broad Institute, 2013).
Potency and affinity values are given separately. A number with no mark means an inactive call.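 How the source made its calls: active means every repeat run showing a signal drop whose fitted half-maximal concentration is at most twice the top tested concentration; inconclusive means repeat runs disagree, or flat partial drop, or poor fit; inactive means the rest.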

Assay: general mammalian cell viability loss – activator set, cherry-pick, cytotoxicity control for miR-122 modulator project, dose response (AID 720690);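 further: 0% = neutral control wells and -100% = MG132 cytotoxic control wells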
Details: HEK293T viability, CellTiter-Glo luminescence, 48 h; series mostly up to 26 µM; activity change, negative = cytotoxicity: at the top concentration

Structure (SMILES)	activity change, negative = cytotoxicity
CNC(=O)C[C@H]1CC[C@@H]2[C@H](COc3ccc(NC(=O)Nc4ccccc4OC)cc3C(=O)N2C)O1	-0.263%
CO[C@@H]1CN(C)C(=O)c2ccc(NC(=O)c3ccc(Oc4ccccc4)cc3)cc2OC[C@H](C)NC[C@H]1C	-13.4%
C[C@@H]1CN([C@@H](C)CO)C(=O)c2cccc(NC(=O)Nc3ccc4c(c3)OCO4)c2O[C@@H]1CN(C)Cc1ccc(Oc2ccccc2)cc1	-15.5%
COC(=O)C[C@H]1CC[C@@H]2[C@@H](COc3ccc(NC(=O)c4cscn4)cc3C(=O)N2C)O1	-6.16%
CCC(=O)N1[C@H](CO)[C@@H](c2ccccc2)[C@@H]1CN(C)C(=O)CN1CCOCC1	2.2% [at 23.5 µM]
CN1C(=O)c2cc(NC(=O)c3cccc(C(F)(F)F)c3)ccc2OC[C@H]2O[C@H](CC(=O)NCCN3CCCC3)CC[C@H]21	-2.32%
CN1C(=O)c2cc(NC(=O)Cc3ccccc3)ccc2OC[C@H]2O[C@@H](CC(=O)NC3CCC3)CC[C@@H]21	1.07%
CN1C(=O)c2cc(NC(=O)c3cccc(F)c3)ccc2OC[C@@H]2O[C@H](CC(=O)O)CC[C@@H]21	-7.57% [at 23.5 µM]
CC(=O)N1[C@H](CN(C)S(=O)(=O)c2ccccc2)[C@H](c2ccccc2)[C@@H]1CO	-9.41%
Cc1ccccc1NCN1C(=O)C2C3C=CC(C3)C2C1=O (stereo unspecified)	3.51%
C[C@@H]1CN([C@@H](C)CO)S(=O)(=O)c2ccc(C3=CCCCC3)cc2O[C@@H]1CN(C)C(=O)Nc1ccc2c(c1)OCO2	-10.2%
CN1C(=O)c2cc(NC(=O)c3cccc(F)c3)ccc2OC[C@H]2O[C@H](CC(=O)O)CC[C@@H]21	-4.45%
CCCNC(=O)C[C@H]1CC[C@@H]2[C@H](COc3ccc(NC(=O)c4cccs4)cc3C(=O)N2C)O1	3.1%
CO[C@@H]1CN(C)C(=O)c2ccc(NC(C)=O)cc2OC[C@@H](C)N(C(=O)c2ccccc2F)C[C@H]1C	3.69% [at 13.5 µM]
C/C=C/c1ccc([C@H]2[C@@H](CO)N(C(=O)CC)[C@H]2CNC(=O)CC)cc1	-1.2%
C/C=C/c1ccc([C@@H]2[C@@H](CO)N(C(=O)C3CC3)[C@H]2CN(C)C(=O)CC2CC2)cc1	5%
O=C(Nc1ccc(F)cc1)N1C[C@@H]2[C@H](c3ccccc31)[C@H](CO)N2C(=O)Cc1ccccc1	3.89% [at 23.5 µM]
CC(=O)N(C)C[C@H]1[C@@H](c2ccc(-c3ccc(F)cc3)cc2)[C@@H](CO)N1C(C)=O	10.1%
COc1ccccc1C(=O)N1C[C@@H]2[C@H](c3ccccc31)[C@H](CO)N2CC1CCCC1	-27.2%
CN1C(=O)c2cc(NC(=O)c3cccc(F)c3)ccc2OC[C@@H]2O[C@H](CC(=O)Nc3ccccc3)CC[C@H]21	-6%
COC(=O)C[C@@H]1CC[C@@H]2[C@H](COc3ccc(NC(=O)c4ccc(F)c(F)c4)cc3C(=O)N2C)O1	5.94%
CO[C@@H]1CN(C)C(=O)c2cc(NC(=O)c3cccc(Oc4ccccc4)c3)ccc2OC[C@H](C)NC[C@@H]1C	-5.67%
CN1C(=O)c2cc(NC(=O)c3cccs3)ccc2OC[C@@H]2O[C@@H](CC(=O)N3CCOCC3)CC[C@H]21	4.42% [at 23.5 µM]
Cc1cc(C(=O)Nc2ccc3c(c2)C(=O)N(C)[C@H]2CC[C@@H](CC(=O)N[C@@H](C)c4ccccc4)O[C@H]2CO3)no1	-6.39% [at 23.5 µM]
CNC(=O)C[C@H]1CC[C@@H]2[C@H](COc3ccc(NC(=O)c4ccc(OC)cc4)cc3C(=O)N2C)O1	-9.74%
CC(=O)N(C)C[C@@H]1[C@@H](c2ccc(-c3cccc(C#N)c3)cc2)[C@H](CO)N1C(C)=O	-9.1%
